# From PubChem BioAssay AID588451 (Broad Institute, 2011)
# Potency and affinity values are given separately. Calls of active or inactive are those of the source. Entries that show only a call come without a potency. The rule behind the calls is not given here.
# Biological target: Luciferin 4-monooxygenase (Photinus pyralis) (UniProt P08659)
# Experiment: inhibition of purified Photinus pyralis luciferase – biochemical, dry powder samples, plate reader, dose response (AID 588451)
# Sequence of Luciferin 4-monooxygenase (Photinus pyralis) (P08659 whole entry, looked up): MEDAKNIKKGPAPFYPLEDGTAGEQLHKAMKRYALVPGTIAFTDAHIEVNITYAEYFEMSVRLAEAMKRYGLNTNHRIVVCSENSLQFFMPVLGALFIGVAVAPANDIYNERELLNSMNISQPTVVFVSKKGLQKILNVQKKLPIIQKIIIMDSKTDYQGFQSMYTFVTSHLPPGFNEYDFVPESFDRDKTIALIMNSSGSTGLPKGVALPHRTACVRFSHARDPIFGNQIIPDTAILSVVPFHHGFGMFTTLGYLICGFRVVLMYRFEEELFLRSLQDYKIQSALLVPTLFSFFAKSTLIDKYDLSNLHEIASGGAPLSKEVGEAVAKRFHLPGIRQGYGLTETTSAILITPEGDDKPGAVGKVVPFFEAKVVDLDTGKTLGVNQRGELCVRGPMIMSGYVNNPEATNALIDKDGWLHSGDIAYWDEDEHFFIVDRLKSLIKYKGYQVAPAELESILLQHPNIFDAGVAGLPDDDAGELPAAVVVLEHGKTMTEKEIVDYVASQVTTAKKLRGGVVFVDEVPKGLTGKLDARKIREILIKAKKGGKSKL
smiles,measurement,value
Cc1ccc(C(=O)N/N=C/c2ccc([N+](=O)[O-])s2)cc1,outcome,inactive
